In the library only some 0.9% were active in any assay of this set; here they are far more common.
PPARg SRC-1 ag: PPARgamma agonists recruiting SRC-1 coactivator, primary screen, biochemical. Peroxisome proliferator-activated receptor gamma (Homo sapiens), P37231. PPARgamma-SRC-1 coactivator recruitment biochemical assay. activation, % at 8 µM. hit rate 0.41% among 200,000; in the data active = activation above about 19%;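 note: 0% = DMSO and 100% = reference agonist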
Target sequence (P37231 whole entry, looked up): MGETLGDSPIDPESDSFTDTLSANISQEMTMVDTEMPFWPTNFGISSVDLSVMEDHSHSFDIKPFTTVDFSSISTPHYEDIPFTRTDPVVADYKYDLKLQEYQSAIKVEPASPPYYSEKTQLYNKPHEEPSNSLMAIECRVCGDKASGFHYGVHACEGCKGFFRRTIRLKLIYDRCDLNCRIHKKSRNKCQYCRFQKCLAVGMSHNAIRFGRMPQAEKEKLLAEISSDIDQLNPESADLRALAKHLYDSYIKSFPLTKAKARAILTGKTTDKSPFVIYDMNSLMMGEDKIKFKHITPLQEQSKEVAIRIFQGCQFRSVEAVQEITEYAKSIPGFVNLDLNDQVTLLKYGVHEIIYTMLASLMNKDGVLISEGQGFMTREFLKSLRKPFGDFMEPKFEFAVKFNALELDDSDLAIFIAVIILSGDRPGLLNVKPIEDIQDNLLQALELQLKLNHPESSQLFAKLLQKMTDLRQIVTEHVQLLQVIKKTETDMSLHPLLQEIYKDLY
PPARg SRC-2 ag: agonists of PPARg-SRC-2 recruitment, primary screen, biochemical, HTS | hit rate 0.34% among 200,000 | activation, % at 8 µM | PPARgamma LBD-SRC-2 recruitment | Peroxisome proliferator-activated receptor gamma (Homo sapiens), P37231; in the data active = activation above about 22%;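 note: 0% = vehicle and 100% = reference agonist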
SRC3 TRFRET art: TR-FRET detection interference compounds, artefact control for PPARgamma SRC-3 recruitment agonists, biochemical, TR-FRET ratio; TR-FRET artefact counter-screen, PPARgamma/SRC-3 format; hits give high values; TR-FRET ratio at 8 µM; hit rate 0.39% among 99,000; AID 1048, 2008
PPARg SRC-3 ag: PPARgamma agonists recruiting SRC-3 coactivator, primary screen, biochemical; hit rate 0.26% among 200,000; biochemical PPARgamma/SRC-3 coactivator recruitment assay; activation, % at 8 µM; AID 731, 2007; Peroxisome proliferator-activated receptor gamma (Homo sapiens), P37231; in the data active = activation above about 23%;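 note: 0% = DMSO and 100% = reference agonist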
SRC2 TRFRET art: TR-FRET signal artefacts, primary screen, artefact control for PPARgamma SRC-2 agonist project, biochemical. TR-FRET artefact counter-screen; hits give high values. TR-FRET ratio at 8 µM. hit rate 0.4% among 200,000. AID 1049, 2008
SRC1 TRFRET art: TR-FRET detection interference compounds, primary screen, artefact control for PPARgamma SRC-1 recruitment agonists, biochemical, TR-FRET emission ratio; TR-FRET detection artefact counter-screen; hits give high values; TR-FRET ratio at 8 µM; hit rate 0.34% among 99,000; in the data active = TR-FRET ratio above about 2300
* = called active by the depositor; / = no result given. Cut-off read from the data, not from the text of the source, unless noted: active = TR-FRET ratio above about 2000; inactive = the rest.

SMILES | PPARg SRC-1 ag | PPARg SRC-2 ag | SRC3 TRFRET art | PPARg SRC-3 ag | SRC2 TRFRET art | SRC1 TRFRET art
CCOC(=O)c1c(NC(=O)C2=C(C)NC(=S)NC2c2ccc(F)cc2)sc(C)c1C (configuration not stated) | 1 | 7 | 1671 | 1 | 1612 | 1845
Oc1ccc(NCc2cccc(OCc3ccc(F)cc3)c2)cc1 | 23* | -1 | 1598 | 3 | 1856 | 1688
O=C(Nc1ccc(F)cc1F)c1csc(-c2cccs2)n1 | 5 | 10 | 1765 | 6 | 2010* | 1858
Cc1cc2nc(-c3ccc(SCC(=O)N4CCc5ccccc54)nc3)[nH]c2cc1C | 0 | -1 | / | 8 | 2115* | /
Cn1c(=O)c(C(=O)CSc2nncs2)c(N)n(Cc2ccccc2)c1=O | -4 | 1 | / | -1 | 1512 | /
Cc1cc(C)n(-c2ccc(C(=O)Nc3cc(S(=O)(=O)N(C)C)ccc3Cl)cc2)n1 | -8 | -5 | 1506 | -6 | 1495 | 1800
CC(C)OCCCNC(=O)c1ccc2c(c1)ncn2C1CCCC1 | -3 | 5 | 1561 | 0 | 1616 | 1809
O=C(CCCn1c(=O)[nH]c2ccc(Br)cc2c1=O)NCc1ccc(Cl)cc1 | 31* | 9 | 1575 | -3 | 1480 | 3045*
COc1ccc(-c2noc(Cc3ccccc3OC)n2)cc1 | 4 | 7 | / | 26* | 1718 | /
CCOC(=O)C1C(=O)CC(C)(O)C(C(=O)OCC)C1c1ccccc1OC (configuration not stated) | -1 | 14 | / | 5 | 1459 | /
CCOC(=O)c1oc2cccc(OCC(O)CNC(C)C)c2c1C (configuration not stated) | -10 | -6 | / | -3 | 1295 | /
Cn1c(C(=O)NCCCN2CCN(c3ccccc3F)CC2)cc2c(=O)n(C)c3ccccc3c21 | -4 | -11 | / | -3 | 1516 | /
O=C(NCc1ccc2c(c1)OCO2)Nc1ccc2nsnc2c1 | 12 | 67* | 1791 | 13 | 2378* | 2198
NC(=O)CSc1nc2scc(-c3ccco3)c2c(=O)n1-c1ccccc1 | 15 | 15 | / | 5 | 1825 | /
C=C(C)C1CC=C(C)/C(=N\NC(=S)Nc2ccc(C)cc2)C1 (configuration not stated) | -3 | -6 | 1672 | 5 | 1470 | 1681
Oc1ccc(Cl)cc1C1=NNC(c2cc(Br)cc3c2OCOC3)C1 (configuration not stated) | 17 | 11 | 1946 | 17 | 1882 | 2488*
Cc1ccc2sc3ccc(NC(=O)c4ccccc4Cl)cc3c(=O)c2c1 | 0 | 13 | / | 11 | 2846* | /
Cc1cc2ncn(/N=C/c3ccc([N+](=O)[O-])o3)c2cc1C | -10 | -8 | / | -3 | 1617 | /
CCS(=O)(=O)N1CCN(C2CCC(c3ccccc3)CC2)CC1 (configuration not stated) | 20* | 2 | / | 3 | 1733 | /
O=C(Nc1ccc(Cl)cc1)Nc1ccc(S(=O)(=O)Nc2ncccn2)cc1 | 4 | 7 | 1543 | 4 | 1569 | 1792
COc1cccc(CSc2nc3cc4c(cc3cc2C)OCCO4)c1 | 9 | 11 | 2784* | 7 | 1704 | 2000
COc1ccc(/C=C2/C(=O)N(c3nc4ccccc4s3)N=C2CSc2ccc(Cl)cc2)cc1 | 5 | 0 | 2197* | 5 | 1737 | 2577*
COCc1cc(C)nc(Nc2ccc(C)cc2C)c1C#N | 14 | 19 | / | 14 | 1983* | /
COCC(=O)NCc1ccc2c(c1)cc(C)n2C | 6 | 6 | 1649 | 0 | 1821 | 1864
CC(C)CC(=O)Nc1cccc(NC(=O)CC(C)C)n1 | 2 | -3 | 1356 | -3 | 1543 | 1497
O=C(Nc1nc(-c2ccco2)c(-c2ccco2)s1)C1CCC1 | 11 | 9 | 1995 | 12 | 1761 | 2403*
N=c1c2c(-c3ccccc3)c(-c3ccccc3)n(Cc3ccco3)c2ncn1Cc1ccco1 | 6 | 6 | 1547 | -3 | 1516 | 1834
